Measurements reported in PubChem BioAssay (NCATS).
Values joined by “and” are separate entries in the source; they are usually repeats but may differ in a detail not shown here. Equal values may be shown once. Results filed as inconclusive are left out. Where a call stands in place of a potency, no number is given. Active and inactive are the calls of the source. The call rests on the fitted dose curve; in most records, active means well fitted curve in the direction sought with a large enough effect; inconclusive means small, poorly fitted or top-dose-only effect, or another doubt; inactive means no such curve, though single readings can be large; an effect the other way counts as inactive or inconclusive. Peptide text beside a SMILES is read from it.

Key:
[1] = qHTS to identify inhibitors of the type 1 interferon - major histocompatibility complex class I in skeletal muscle: primary screen against the NCATS Pharmaceutical Collection (AID 1347407);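 further: luminescence of HiBiT knocked into endogenous HLA-B as interferon-induced MHC class I level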
Outline: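 A qHTS format is used: 8-point, 1:5 compound series with 46 uM top final concentration, applied alongside 4 ng/ml IFN-beta to HLA-B*08:01-HiBiT knock-in myoblasts. Luminescence is measured after 24 h treatment.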

[2] = tested on: Zika virus NS2B-NS3 protease; experiment: Primary screen GU AMC qHTS for Zika virus inhibitors (AID 1347154); further: nearly all actives have a fitted effect of over 70% in size; further: potency means the concentration at half of the fitted maximal effect
Outline: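 Fluorogenic AMC-substrate cleavage by noncovalent NS2B-NS3 protease complex (25 nM, pH 8.0 Tris buffer with Tween 20) followed for 15 minutes at room temperature (~20% conversion). Percent inhibition from ex340/em450 signal change, fitted by 4-parameter Hill equation.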

[3] = tested on: Zika virus NS2B-NS3 protease (linked construct); experiment: Primary screen NINDS Rhodamine qHTS for Zika virus inhibitors (AID 1347160); further: nearly all actives have a fitted effect of over 55% in size
Outline: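 Single-chain NS2B-NS3 protease, 25 nM, pH 8.0; compounds preincubated 15 min. Activity: Rhodamine110 release from 1.5 microM substrate over 15 min, room temperature, data fitted to 4-parameter Hill.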

Question: With `Cc1cc(=O)oc2cc(O)ccc12` as the compound, how does the Potency [1] read?
Answer: Its Potency is “inactive”.

Question: Which Potency [2] does the source give for `c1ccc2[nH]c(-c3cscn3)nc2c1` here?
Answer: The Potency was “inactive”.

Question: What about the Potency [1] of the same compound?
Answer: Its Potency is “inactive”.

Question: Which results are given for `COc1cc2nc(N3CCN(C(=O)C4CCCO4)CC3)nc(N)c2cc1OC` (stereo not given)?
Answer: Potency [2]: 31.6 µM (active) and 24.1 µM (active); Potency [1]: inactive

Question: With `CCOC(=O)c1c(C)n(C)c2ccc(O)cc12` as the compound, how does the Potency [2] read?
Answer: Its Potency is “inactive”.

Question: What about the Potency [1] of the same compound?
Answer: Its Potency is “inactive”.

Question: With `CN(C)[C@@H](CCOc1cccc2ccccc12)c1ccccc1` as the compound, how does the Potency [2] read?
Answer: Its Potency is “inactive”.

Question: And the Potency [1]?
Answer: The Potency was “inactive”.

Question: With `O=C(NC(Cc1cc(=O)[nH]c2ccccc12)C(=O)O)c1ccc(Cl)cc1` (stereo not given) as the compound, how does the Potency [2] read?
Answer: The Potency was “inactive”.

Question: What about the Potency [1] of the same compound?
Answer: Its Potency is “inactive”.

Question: Which Potency [3] does the source give for `Clc1ccc(C(Cn2ccnc2)OCc2c(Cl)cccc2Cl)c(Cl)c1` (stereo not given) here?
Answer: The Potency was “inactive”.

Question: And the Potency [1]?
Answer: Its Potency is “inactive”.

Question: What does the source list for `COC1=C(OC)C(=O)C(CCCCCCCCCCO)=C(C)C1=O`?
Answer: Potency [2]: inactive; Potency [1]: inactive

Question: Which Potency [2] does the source give for `Cc1cccc(C)c1OCC(=O)N[C@@H](Cc1ccccc1)[C@@H](O)C[C@H](Cc1ccccc1)NC(=O)[C@H](C(C)C)N1CCCNC1=O` here?
Answer: The Potency was “inactive”.

Question: What about the Potency [1] of the same compound?
Answer: Its Potency is “inactive”.

Question: Which Potency [2] does the source give for `CCN(CC)CCOc1ccc(Cc2ccccc2)cc1` here?
Answer: The Potency was “inactive”.

Question: What about the Potency [1] of the same compound?
Answer: The Potency was “inactive”.

Question: With `CCC[C@@H]1C[C@@H](C(=O)N[C@@H]([C@H]2O[C@H](SC)[C@H](O)[C@@H](O)[C@H]2O)[C@@H](C)O)N(C)C1` as the compound, how does the Potency [2] read?
Answer: Its Potency is “inactive”.

Question: What about the Potency [1] of the same compound?
Answer: The Potency was “inactive”.

Question: For `CC1Cc2ccccc2N1NC(=O)c1ccc(Cl)c(S(N)(=O)=O)c1` (stereo not given), which Potency [2] is on record?
Answer: The Potency was “inactive”.

Question: What about the Potency [1] of the same compound?
Answer: Its Potency is “inactive”.

Question: Which results are given for `CN1CCC(=C2c3ccccc3CCc3sccc32)CC1`?
Answer: Potency [2]: inactive; Potency [1]: inactive

Question: What does the source list for `Nc1cccc2c1CN(C1CCC(=O)NC1=O)C2=O` (stereo not given)?
Answer: Potency [2]: inactive; Potency [1]: inactive

Question: For `CC1=C(C(=O)O)N2C(=O)[C@@H](NC(=O)[C@H](N)C3=CCC=CC3)[C@H]2SC1`, which Potency [2] is on record?
Answer: Its Potency is “inactive”.

Question: And the Potency [1]?
Answer: Its Potency is “inactive”.

Question: What does the source list for `COC(=O)[C@H](Cc1ccccc1)NC(=O)[C@@H](N)CC(=O)O` (H-Asp-Phe-OMe)?
Answer: Potency [2]: inactive; Potency [1]: inactive

Question: Which Potency [2] does the source give for `CC1=C(C)C(=O)C(C(CCCCCC(=O)O)c2ccccc2)=C(C)C1=O` (stereo not given) here?
Answer: Its Potency is “inactive”.

Question: What about the Potency [1] of the same compound?
Answer: The Potency was “inactive”.

Question: With `CCCCN(CCCC)CCC(O)c1cc2c(Cl)cc(Cl)cc2c2cc(C(F)(F)F)ccc12` (stereo not given) as the compound, how does the Potency [2] read?
Answer: The Potency was “inactive”.

Question: What about the Potency [1] of the same compound?
Answer: Its Potency is “inactive”.

Question: Which Potency [2] does the source give for `Nc1cc(C(Cl)=C(Cl)Cl)c(S(N)(=O)=O)cc1S(N)(=O)=O` here?
Answer: The Potency was “inactive”.

Question: What about the Potency [1] of the same compound?
Answer: The Potency was “inactive”.

Question: For `Cc1cccc(CN2CCN(C(c3ccccc3)c3ccc(Cl)cc3)CC2)c1` (stereo not given), which Potency [2] is on record?
Answer: The Potency was “inactive”.

Question: And the Potency [1]?
Answer: Its Potency is “inactive”.

Question: For `O=C(O)CCNC(=O)c1ccc(N=Nc2ccc(O)c(C(=O)O)c2)cc1`, which Potency [2] is on record?
Answer: Its Potency is “inactive”.

Question: What about the Potency [1] of the same compound?
Answer: Its Potency is “inactive”.

Question: What does the source list for `CCCOc1ccc2nc(NC(=O)OC)[nH]c2c1`?
Answer: Potency [2]: inactive; Potency [1]: inactive

Question: With `CCCc1cc(=O)[nH]c(=S)[nH]1` as the compound, how does the Potency [2] read?
Answer: Its Potency is “inactive”.

Question: What about the Potency [1] of the same compound?
Answer: Its Potency is “inactive”.

Question: With `COCCCN1CCC(NC(=O)c2cc(Cl)c(N)c3c2OCC3)CC1` as the compound, how does the Potency [2] read?
Answer: The Potency was “inactive”.

Question: What about the Potency [1] of the same compound?
Answer: The Potency was “inactive”.

Question: For `N=C(N)c1ccc2cc(OC(=O)c3ccc(N=C(N)N)cc3)ccc2c1`, which Potency [2] is on record?
Answer: The Potency was “inactive”.

Question: What about the Potency [1] of the same compound?
Answer: Its Potency is “inactive”.

Question: Which Potency [2] does the source give for `CC(C)Oc1ccc2c(=O)c(-c3ccccc3)coc2c1` here?
Answer: Its Potency is “inactive”.

Question: What about the Potency [1] of the same compound?
Answer: The Potency was “inactive”.

Question: For `Cc1ccc(C(=O)c2cc(O)c(O)c([N+](=O)[O-])c2)cc1`, which Potency [1] is on record?
Answer: Its Potency is “inactive”.

Question: Which Potency [2] does the source give for `COC(=O)N[C@H](C(=O)N[C@@H](Cc1ccccc1)[C@@H](O)CN(Cc1ccc(-c2ccccn2)cc1)NC(=O)[C@@H](NC(=O)OC)C(C)(C)C)C(C)(C)C` here?
Answer: The Potency was “inactive”.

Question: What about the Potency [1] of the same compound?
Answer: Its Potency is “inactive”.

Question: With `Cc1cc(=O)c2c(O)c3c(O)cc(=O)c4c3c3c(cc(O)c1c23)C(C)(C)C=4O` as the compound, how does the Potency [2] read?
Answer: Its Potency is “inactive”.

Question: And the Potency [1]?
Answer: Its Potency is “inactive”.

Question: Which results are given for `O=C(O)c1cc(=O)c2c(OCC(O)COc3cccc4oc(C(=O)O)cc(=O)c34)cccc2o1`?
Answer: Potency [2]: inactive; Potency [1]: inactive

Question: For `Cn1c(NCCN(CCO)CCCc2ccc([N+](=O)[O-])cc2)cc(=O)n(C)c1=O`, which Potency [2] is on record?
Answer: The Potency was “inactive”.

Question: And the Potency [1]?
Answer: Its Potency is “inactive”.

Question: For `Nc1ccc(S(N)(=O)=O)cc1`, which Potency [2] is on record?
Answer: The Potency was “inactive”.

Question: And the Potency [1]?
Answer: The Potency was “inactive”.

Question: Which Potency [2] does the source give for `CCCCCCCCOc1ccccc1C(=O)Nc1ccc(C(=O)OCC[N+](C)(CC)CC)cc1` here?
Answer: Its Potency is “inactive”.

Question: What about the Potency [1] of the same compound?
Answer: Its Potency is “inactive”.

Question: Which Potency [1] does the source give for `O=C1CCc2ccc(OCCCCN3CCN(c4cccc(Cl)c4Cl)CC3)cc2N1` here?
Answer: Its Potency is “inactive”.
